# Laboratory results taken from the supplement of paper PMC6555819.
# System: PPARg:RXRa DBDmut IVT, anti-RXR (DBD mutation: RXRa K156A/R161A, NR concentration 270 nM, RXRa partner concentration 90 nM)
# Assay: PBM binding z-score (relative to random genomic background probes); higher = stronger binding; sequences stand for … in GC…GCGATTGACAGCGTAGAATGAAGG
# Procedure, shortened: (§1)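 Regression normalization was applied to scanned fluorescence from custom Agilent 4×180K protein-binding microarrays. Before scanning, arrays were incubated 1 h with ligand-free nuclear receptor dimers, and binding was detected with antibodies against each partner (one per run). Binding z-scores use the random background probes as reference.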
row,Sequence,PBM binding z-score
1,TCATTTAGGTAAAAGGTGAAAGTCGGTGTGGTAA,4.84
2,CCTAGTTAGTCAGGAGGTCACACACCGGATATGA,1.08
3,TATACAGGGTCAAAGGCCAGAGGACGAATGTCGA,1.96
4,GTACCAAGGTGAATAGGTGGTTGATGAGTAGGCG,1.79
5,CGAACGAGGGCAGGAGTTGATAGCAAATGCCGAT,1.98
6,CCTTACGGGTCACGAGGCTATAGCACGACGAGCG,3.61
7,TCTATTAGTTGAAGGACAACCGACGAGTCCGTTT,2.84
8,CGTCCAAGGCCATAGGAGGTCAGTGAAGACAGAT,0.496
9,CCTACTGGGCCATTCAGAGGTCATTCATCATATG,4.22
10,AGAATGAGGTTATACGTGGATCAGGGAAGAAAGT,3.62
11,TCATATATGTAATACAGGTGAAAGTCGGCATCTA,2.42
12,ATCGAAAGGTCGGGGTGAGTATAGAGAAAGGGAA,1.56
13,ATCTCTAGGTAAAGTTCAGGGAAAGATCGATAGA,2.67
14,ATATGTAGGTTACATCCGGGTCACTCAGGCTATG,7.65
15,GCTAGAAGGCCATTTGGGTCACTCAATGACGGGC,1.13
16,GGAACGAGGGCTAGTTGATAGCAGAGTTTGATGG,0.122
17,TGAACGAGGTTAAAGATCAGGGAACGTGGCGTCG,1.29
18,TCATATAGGTAAAGATGAAAGTCGAACGATATGA,3.2
19,AGAACGAGGGCAATGAGTTGATACCACGGGTGGC,3.03
20,CAGCCTGGGTCAGGGCCAGTATAGGAGGAACGTT,-0.161

row,Sequence,PBM binding z-score
1,CCTTACGGGTCACGAGGTTATAACACGACGAGCG,3.55
2,TCTGCGAGGTCAACGATGGTCAGCTAATCTGCTA,3.66
3,GCTAGCAGCCCATTTGGGTCACTCAATGACGGGC,-0.167
4,CCTGCTGGGTCAATGGTCAGCTAAAGCAGCTCGC,2.51
5,TAGCCTAAGTCATTCAGGGGCCAGTATAGAAAGC,-0.155
6,CCTTACGGGTCACTAACAGGTTATAGCATTTGGA,2.88
7,TTCCCAAGGTGAAAGGTCGTTGATGCACGCCTTG,1.67
8,AGAACGAGGGCACGCTGAGTTGATATCAGAGTAG,4.16
9,CTACCAAGGTGAACAAGGTCGTGGATTACTATTC,2.25
10,CGAACTAGGGCAAGGACAGTGAATCTCCGCACGC,7
11,CGAATTAGGTCAGAACAGGACAGTGAAGGATGAT,7.02
12,GCTCCTAGGTCAGGTTGGTCAGCTAACGGGTACG,3.08
13,TTACCTAGGTGAAAGGTCGTTGATGCACGCCTTG,5.23
14,TCTATTAGTTGATTAGGGCAACCAAAACAGCGGA,2
15,TCGAGTTGGTCAAAGGTCACACACTCGAAATGCG,1.75
16,CAAACTAGGTCACGAAAGGACAAAGTCGAATGAC,8.65
17,TAGCCTAGGTCAGATCGAGCCAGTATACGCTATA,0.497
18,AATACAGGGTCACTAGGCCAGACTAGGTACGAAT,4.01
19,CGTCCGAGGTCAGAGAGGTCAGTGAATGCCGAGT,3.24
20,CAAACTAAGTCACAGAGGTCAAAGTCCGTGCGTA,2.87

# System: PPARg:RXRa IVT, anti-PPARg (NR concentration 270 nM, RXRa partner concentration 90 nM)
# Assay: as above
# Procedure, shortened: as §1
row,Sequence,PBM binding z-score
1,TCATTTAGGTAAAAGGTGAAAGTCGGTGTGGTAA,4.91
2,CCTAGTTAGTCAGGAGGTCACACACCGGATATGA,2.35
3,TATACAGGGTCAAAGGCCAGAGGACGAATGTCGA,4.98
4,GTACCAAGGTGAATAGGTGGTTGATGAGTAGGCG,1.93
5,CGAACGAGGGCAGGAGTTGATAGCAAATGCCGAT,1.44
6,CCTTACGGGTCACGAGGCTATAGCACGACGAGCG,4.78
7,TCTATTAGTTGAAGGACAACCGACGAGTCCGTTT,0.286
8,CGTCCAAGGCCATAGGAGGTCAGTGAAGACAGAT,1.69
9,CCTACTGGGCCATTCAGAGGTCATTCATCATATG,4.45
10,AGAATGAGGTTATACGTGGATCAGGGAAGAAAGT,2.12
11,TCATATATGTAATACAGGTGAAAGTCGGCATCTA,2.27
12,ATCGAAAGGTCGGGGTGAGTATAGAGAAAGGGAA,2.45
13,ATCTCTAGGTAAAGTTCAGGGAAAGATCGATAGA,2.44
14,ATATGTAGGTTACATCCGGGTCACTCAGGCTATG,7.47
15,GCTAGAAGGCCATTTGGGTCACTCAATGACGGGC,1.97
16,GGAACGAGGGCTAGTTGATAGCAGAGTTTGATGG,-0.508
17,TGAACGAGGTTAAAGATCAGGGAACGTGGCGTCG,2.81
18,TCATATAGGTAAAGATGAAAGTCGAACGATATGA,1.97
19,AGAACGAGGGCAATGAGTTGATACCACGGGTGGC,2.47
20,CAGCCTGGGTCAGGGCCAGTATAGGAGGAACGTT,1.32

row,Sequence,PBM binding z-score
1,CCTTACGGGTCACGAGGTTATAACACGACGAGCG,5.17
2,TCTGCGAGGTCAACGATGGTCAGCTAATCTGCTA,4.67
3,GCTAGCAGCCCATTTGGGTCACTCAATGACGGGC,0.995
4,CCTGCTGGGTCAATGGTCAGCTAAAGCAGCTCGC,3.15
5,TAGCCTAAGTCATTCAGGGGCCAGTATAGAAAGC,-0.0585
6,CCTTACGGGTCACTAACAGGTTATAGCATTTGGA,3.68
7,TTCCCAAGGTGAAAGGTCGTTGATGCACGCCTTG,4.56
8,AGAACGAGGGCACGCTGAGTTGATATCAGAGTAG,3.89
9,CTACCAAGGTGAACAAGGTCGTGGATTACTATTC,3.01
10,CGAACTAGGGCAAGGACAGTGAATCTCCGCACGC,6.14
11,CGAATTAGGTCAGAACAGGACAGTGAAGGATGAT,7.15
12,GCTCCTAGGTCAGGTTGGTCAGCTAACGGGTACG,2.33
13,TTACCTAGGTGAAAGGTCGTTGATGCACGCCTTG,6.14
14,TCTATTAGTTGATTAGGGCAACCAAAACAGCGGA,1.72
15,TCGAGTTGGTCAAAGGTCACACACTCGAAATGCG,5.88
16,CAAACTAGGTCACGAAAGGACAAAGTCGAATGAC,9.28
17,TAGCCTAGGTCAGATCGAGCCAGTATACGCTATA,1.39
18,AATACAGGGTCACTAGGCCAGACTAGGTACGAAT,5.9
19,CGTCCGAGGTCAGAGAGGTCAGTGAATGCCGAGT,4.09
20,CAAACTAAGTCACAGAGGTCAAAGTCCGTGCGTA,3.84
